High-throughput results deposited in PubChem by National Center for Advancing Translational Sciences (NCATS).
CHX counter: affects cycloheximide protein synthesis inhibition readout, counter-screen; cell reporter, cycloheximide protein synthesis inhibition counterscreen; max response, %; 300,000 compounds, 12% hits; AID 2314; in the data active means max response mostly above about 13%, no sharp cut-off; inactive means mostly below about 14%; further: read at 38.3 µM for the half of the compounds with a filed dose
Tb PYK inh: blocks Trypanosoma brucei pyruvate kinase; Q57TT1; TbPYK enzyme, Kinase-Glo Plus ATP luminescence, 45 min; Potency, µM (top dose mostly 76.8 µM), most hits filed as inhibitors; 410,000 compounds, 0.12% hits; AID 624173; further: nearly all actives have a fitted effect of over 50% in size
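Enzyme and substrate buffer are dispensed first and compound is pin-transferred. ADP at 130 uM final then starts the reaction, which runs 45 min at room temperature. Detection reagent is added for 10 min before luminescence is imaged.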
Shiga toxin inh: Shiga toxin inhibition; inhibition, % at 38.7 µM; 290,000 compounds, 9.2% hits; Vero cells, Shiga toxin protein synthesis inhibition reporter; AID 2315; in the data active means inhibition mostly above about 28%, no sharp cut-off; inactive means mostly below about 43%
Sm TGR block: blocks Schistosoma mansoni thioredoxin glutathione reductase; Q962Y6; 360,000 compounds, 3% hits; Potency, µM (doses to about 114 µM), usual class: inhibitors; purified TGR, DTNB reduction, TNB absorbance 405 nm; further: nearly all actives have a fitted effect of over 60% in size
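TGR 20 nM + NADPH 100 uM (dispensed conc.), cpd preinc 15 min RT; start with NADPH (500 uM addition) then DTNB (15 mM addition). Kinetic TNB absorbance, 405 nm filter. Four-parameter Hill fit across titration.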
LmPK inh: LmPK (Leishmania mexicana) enzyme inhibition. purified LmPK, Kinase-Glo ATP luminescence, 1 h. Potency, µM (doses to about 57.5 µM), hits mostly inhibitors. 290,000 compounds, 0.37% hits. AID 1721
Target sequence (Q27686 whole entry, looked up): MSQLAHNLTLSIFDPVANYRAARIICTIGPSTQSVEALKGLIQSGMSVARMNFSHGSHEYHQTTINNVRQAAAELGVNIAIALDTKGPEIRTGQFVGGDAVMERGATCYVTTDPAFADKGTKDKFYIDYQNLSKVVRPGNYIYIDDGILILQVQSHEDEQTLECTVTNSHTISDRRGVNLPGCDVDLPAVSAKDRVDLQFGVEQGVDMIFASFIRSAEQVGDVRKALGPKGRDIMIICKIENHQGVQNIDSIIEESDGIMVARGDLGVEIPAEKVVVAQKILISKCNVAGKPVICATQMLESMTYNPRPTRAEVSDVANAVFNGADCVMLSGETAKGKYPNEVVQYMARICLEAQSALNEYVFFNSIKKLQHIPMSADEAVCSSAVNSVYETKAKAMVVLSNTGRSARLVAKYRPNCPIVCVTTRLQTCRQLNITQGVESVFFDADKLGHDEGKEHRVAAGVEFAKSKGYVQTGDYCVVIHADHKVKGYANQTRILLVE
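ATP generated from ADP (0.1 mM) and PEP (0.5 mM) by 0.1 nM LmPK over 1 h at room temperature (pH 7.2 imidazole buffer) was detected by coupled luciferase luminescence. Values were normalized to uninhibited and no-enzyme wells.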
Giardia FBPA inh-1: inhibitors of Giardia lamblia fructose-1,6-bisphosphate aldolase; A8B2U2; purified Giardia FBPA; Potency, µM (series often up to 59.6 µM), hits mostly inhibitors; 290,000 compounds, 0.71% hits; further: nearly all actives have a fitted effect of over 55% in size
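40 nM FBPA preincubated 10 min at RT with compound (up to 57.5 uM final), then substrate plus GAPDH/TPI/NAD/arsenate coupling and diaphorase/resazurin added. Fluorescence read after 20 min at RT, 525/598 nm.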
Giardia growth: blocks growth of Giardia lamblia trophozoites. shares compounds with Giardia FBPA inh-1. Giardia lamblia trophozoite growth inhibition. Potency, µM (top dose mostly 57.5 µM), most hits filed as inhibitors. 1,500 compounds, 5% hits. AID 2785;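 further: trophozoites exposed to compound for 48 h at 37 °C; nearly all actives have a fitted effect of over 70% in size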
Mammalian tox: toxic to mammalian cells in Giardia aldolase counter-screen. 1,500 compounds, 4% hits. mammalian cell viability counter-screen, qHTS. AID 2786. shares compounds with Giardia FBPA inh-1. Potency, µM (doses to about 57.5 µM), most hits filed as inhibitors;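 further: Chinese hamster ovary cells used as mammalian cytotoxicity surrogate; viability measured as cellular ATP by luminescence; compound exposure lasted 48 h before reading; nearly all actives have a fitted effect of over 60% in size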
Giardia FBPA inh-2: confirmation of Giardia fructose-bisphosphate aldolase inhibitors; AID 2787; Potency, µM (titrated, usually from 57.5 µM), actives largely listed as inhibitors; purified Giardia aldolase enzyme activity, qHTS; 1,500 compounds, 5% hits; shares compounds with Giardia FBPA inh-1; further: nearly all actives have a fitted effect of over 45% in size
Rabbit aldolase: blocks rabbit muscle aldolase in Giardia aldolase selectivity test. shares compounds with Giardia FBPA inh-1. Rabbit muscle FBPA enzyme inhibition, selectivity counter-screen. Potency, µM (highest dose often 57.5 µM), usual class: inhibitors. 1,500 compounds, 4% hits. AID 2794; further: nearly all actives have a fitted effect of over 60% in size
GAPDH counter: counter-screen for Giardia aldolase inhibitors: GAPDH coupling enzyme | shares compounds with Giardia FBPA inh-1 | 1,500 compounds, 6% hits | AID 2795 | GAPDH coupling enzyme counterscreen, biochemical, qHTS | Potency, µM (top dose mostly 57.5 µM), usual class: inhibitors; further: nearly all actives have a fitted effect of over 55% in size
A number is an active result; 0 = inactive; ? = inconclusive; - = not tested or not shown; ! = not confirmed by another sample; [ ] = remark or other dose. Only a selection was taken, and hits are over-represented in it overall. Unless noted, the call rests on the fitted dose curve; in most records, active means well fitted curve in the direction sought with a large enough effect; inconclusive means small, poorly fitted or top-dose-only effect, or another doubt; inactive means no such curve, though single readings can be large; an effect the other way counts as inactive or inconclusive.

SMILES	CHX counter	Tb PYK inh	Shiga toxin inh	Sm TGR block	LmPK inh	Giardia FBPA inh-1	Giardia growth	Mammalian tox	Giardia FBPA inh-2	Rabbit aldolase	GAPDH counter
COc1ccc2oc(=N)c(C(=O)Nc3ccc(F)cc3)cc2c1	0	0	0	0	0	0	-	-	-	-	-
CC(=NNC(N)=S)c1ccc2cc3c(cc2c1)OCO3	-	0	-	-	-	-	-	-	-	-	-
CCOC(=O)N1CCN(CC(=O)Nc2nnc(C(F)(F)F)s2)CC1	0	0	0	0	0	5.01µM	?	0	0	0	0
COc1ccc(C(C)=O)c(O)c1	-	-	-	-	-	0	-	-	-	-	-
CSC[C@H]1CN(c2ccccc2)C(=O)[C@@H]1CC(=O)Nc1ccccc1	-	0	-	-	-	-	-	-	-	-	-
CCC1CN(C(=O)N2CCC(C(=O)NCCc3ccc(OC)cc3OC)CC2)c2ccccc2O1 (stereo not drawn)	0	0	0	0	0	-	-	-	-	-	-
CC1(C)C(=O)NC2=C1C(=O)C(=O)c1ccccc12	0	-	0	-	-	0.16µM	16µM	20µM	1.1µM	0.89µM	1.3µM
COc1ccc(N2CSC3=C(C#N)C(c4cccc(OC)c4OC)CC(=O)N3C2)cc1 (stereo not drawn)	0	12.6µM	0	22.4µM	0	1.99µM	0	0	?	?	?
COc1cccc(C(=O)Nc2cccc(C(=O)OCc3cc(=O)n4nc(C5CC5)sc4n3)c2)c1	-	0	-	0	-	-	-	-	-	-	-
COc1ccc(CCn2c(NN=C3CCCCC3)nc3c2c(=O)[nH]c(=O)n3C)cc1	0	0	0	?	0	4.5µM	0[10.4 µM]	0	5.6µM	?	7.9µM
COc1ccc(C(=O)n2nc(-c3ccccc3)nc2SC)cc1	0	0	0	0	0	0	-	-	-	-	-
CCOc1ccc(CC(=O)Nc2nnc3n2CCS3)cc1	-	0	-	0	-	-	-	-	-	-	-
O=C(O)c1[nH]c(=O)[nH]c(=O)c1F	0	0	0	0	0	19.9µM	0	0	0	0	0
CCN1CCN(CC(=O)Nc2nc3ccccc3s2)CC1	0	0	0	0	0	10µM	0	0	0	0	0
Cc1[nH]c(=S)c(C#N)c(-c2ccco2)c1C(=O)N(C)C	0	?	0	0	0	20µM	?	0	0	0	0
CN1CC[C@@]2(C)c3cc(O)ccc3N(C)C2O1 (stereo partly drawn)	0	0	0	-	-	0.629µM	?	0	2.51µM	3.55µM	4.47µM
O=C(c1cc(C(F)(F)F)cc(C(F)(F)F)c1)N1CCC2(CC1)CCN(c1ccccn1)CC2	-	0	-	-	-	0	-	-	-	-	-
CCOC(=O)CSC1=C(C#N)C(C)C2=C(CCCC2=O)N1 (stereo not drawn)	0	0	0	0	0	15.8µM	0[10.4 µM]	0	0	0	0
Cn1c(C(=O)Nc2cccc(Cl)c2)cc2c(=O)n(C)c3ccccc3c21	-	0	-	0	-	-	-	-	-	-	-
COc1ccc(CNCc2cc3c(cc2[N+](=O)[O-])OCO3)cc1	0	0	0	0	0	12.6µM	?	0	0	0	0
Cc1nc(NC(=S)NC(=O)c2ccccc2)sc1C	39	0	69	0	0	11µM	?	?	0	0	0
CCc1cccc(C)c1NC(=S)N(CCCN1CCOCC1)Cc1cccnc1	0	0	0	0	0	15.8µM	0	0	0	0	0
C=CCN(CC#CCOc1ccccc1OC)CC=C	0	-	0	0	0	19.9µM	0[10.4 µM]	0	0	0	0
CCOC(=O)CCCc1ccc(/C(C)=N/NC(N)=S)cc1	14.9	0	0	0	0	6.29µM	0	0	0	0	0
COC(=O)CN1C(=O)[C@@H]2[C@H](C1=O)[C@@H]1CC(C(=O)OC)=C[C@@H](C(=O)OC)C3C1=C(C(=O)C31CCCCC1)[C@@H]2C (stereo partly drawn)	0	-	0	-	-	0	-	-	-	-	-
SMILES	CHX counter	Tb PYK inh	Shiga toxin inh	Sm TGR block	LmPK inh	Giardia FBPA inh-1	Giardia growth	Mammalian tox	Giardia FBPA inh-2	Rabbit aldolase	GAPDH counter
COc1ccc(-n2c(=O)c(-c3cn(C)c4ccccc34)nc3cncnc32)cc1	-	0	-	-	-	0	-	-	-	-	-
Nc1nc(-c2cccc(F)c2)cs1	0	0	0	?	0	11µM	0[10.4 µM]	0	0	0	0
COc1cccc(C2=CC(c3ccccc3F)n3ncc(C(=O)Nc4ccc(C)cc4)c3N2)c1 (stereo not drawn)	-	0	-	0	-	-	-	-	-	-	-
COc1ccccc1C1c2c(-c3ccc(Cl)cc3)n[nH]c2C(=O)N1c1ccc(C)cc1 (stereo not drawn)	-	0	-	0	-	-	-	-	-	-	-
CCOc1ccc(C(=O)OCc2cc(=O)n3cc(C)sc3n2)cc1	-	0	-	0	-	-	-	-	-	-	-
c1ccc(-c2nc(-c3ccncc3)n[nH]2)nc1	0	0	0	0	?	3.5µM	0	0	0	0	0
